Hit rate of the full screen: of about 5,500 compounds, about 2,000 (36%) were called active. Roughly 18% stayed inconclusive and do not appear here. No stated cut-off is given here; in the data, active means normalized growth mostly below about 0.91 (no sharp cut-off); inconclusive means no clear call, values can overlap the other calls; inactive means mostly above about 0.92. The list shows a part of the results.
Assay: chemical genetic growth profiling, strain panel (AID 1159580);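 further: tested at 20 µM; growth read once vehicle control cultures reached saturation at 30 °C; 1 = growth at the plate median or of vehicle wells; lower values mean less growth of the strain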
Settings: growth OD

Measured: normalized growth

CN(C)C(=O)Nc1ccc(Cl)c(Cl)c1
inactive: S. cerevisiae deletion strains, locus YJR075W, strain HOC1, active compounds read low 0.958 | S. cerevisiae deletion strains, locus YKL009W, strain mrt4, active compounds read low 0.97 | S. cerevisiae deletion strains, locus YKL068W, active compounds read low 1 | S. cerevisiae deletion strains, locus YKL085W, strain MDH1 (second series), active compounds read low 1 | S. cerevisiae deletion strains, locus YKL085W, strain MDH1, active compounds read low 1 | S. cerevisiae deletion strains, locus YKL160W, strain elf1, active compounds read low 0.955 | S. cerevisiae deletion strains, locus YKL190W, strain CNB1, active compounds read low 0.996 | S. cerevisiae deletion strains, locus YKR001C, strain vps1, active compounds read low 0.984 | S. cerevisiae deletion strains, locus YKR026C, strain gcn3, active compounds read low 0.993 | S. cerevisiae deletion strains, locus YKR091W, strain srl3, active compounds read low 0.982 | S. cerevisiae deletion strains, locus YLL001W, strain dnm1, active compounds read low 0.901 | S. cerevisiae deletion strains, locus YLL026W, active compounds read low 0.991 | S. cerevisiae deletion strains, locus YLL041C, strain sdh2, active compounds read low 0.994 | S. cerevisiae deletion strains, locus YLR027C, strain aat2, active compounds read low 0.969 | S. cerevisiae deletion strains, locus YLR039C, strain RIC1, active compounds read low 1.04 | S. cerevisiae deletion strains, locus YLR058C, strain SHM2, active compounds read low 0.991 | S. cerevisiae deletion strains, locus YLR102C, strain apc9, active compounds read low 1 | S. cerevisiae deletion strains, locus YLR113W, strain HOG1, active compounds read low 0.909 | S. cerevisiae deletion strains, locus YLR221C, strain rsa3, active compounds read low 0.963 | S. cerevisiae deletion strains, locus YLR258W, strain gsy2, active compounds read low 0.984 | S. cerevisiae deletion strains, locus YLR262C, strain YPT6 (second series), active compounds read low 0.996 | S. cerevisiae deletion strains, locus YLR262C, strain YPT6, active compounds read low 1.01 | S. cerevisiae deletion strains, locus YLR268W, strain sec22, active compounds read low 0.988 | S. cerevisiae deletion strains, locus YLR320W, strain mms22, active compounds read low 0.98 | S. cerevisiae deletion strains, locus YLR330W, strain CHS5, active compounds read low 0.994 | S. cerevisiae deletion strains, locus YLR342W, strain FKS1 (second series), active compounds read low 0.983 | S. cerevisiae deletion strains, locus YLR342W, strain FKS1, active compounds read low 0.985 | S. cerevisiae deletion strains, locus YLR357W, strain rsc2, active compounds read low 0.969 | S. cerevisiae deletion strains, locus YLR370C, strain arc18, active compounds read low 0.965 | S. cerevisiae deletion strains, locus YLR371W, strain rom2, active compounds read low 1 | S. cerevisiae deletion strains, locus YLR384C, strain iki3, active compounds read low 1.01 | S. cerevisiae deletion strains, locus YLR418C, strain cdc73, active compounds read low 0.85 | S. cerevisiae deletion strains, locus YML016C, strain PPZ1, active compounds read low 0.993 | S. cerevisiae deletion strains, locus YML032C, strain rad52, active compounds read low 0.994 | S. cerevisiae deletion strains, locus YML120C, strain ndi1, active compounds read low 0.985 | S. cerevisiae deletion strains, locus YML124C, strain tub3, active compounds read low 1 | S. cerevisiae deletion strains, locus YMR058W, strain fet3, active compounds read low 0.992 | S. cerevisiae deletion strains, locus YMR078C, strain ctf18, active compounds read low 0.999 | S. cerevisiae deletion strains, locus YMR125W, strain sto1, active compounds read low 1.04 | S. cerevisiae deletion strains, locus YMR129W, active compounds read low 0.991 | S. cerevisiae deletion strains, locus YMR205C, strain PFK2, active compounds read low 0.917 | S. cerevisiae deletion strains, locus YMR223W, strain ubp8, active compounds read low 0.987 | S. cerevisiae deletion strains, locus YMR231W, strain pep5, active compounds read low 1 | S. cerevisiae deletion strains, locus YMR263W, strain SAP30, active compounds read low 0.956 | S. cerevisiae deletion strains, locus YMR307W, strain GAS1, active compounds read low 0.812 | S. cerevisiae deletion strains, locus YNL067W, strain RPL9B, active compounds read low 0.986 | S. cerevisiae deletion strains, locus YNL071W, strain lat1, active compounds read low 0.982 | S. cerevisiae deletion strains, locus YNL128W, strain TEP1, active compounds read low 0.993 | S. cerevisiae deletion strains, locus YNL153C, strain GIM3, active compounds read low 0.996 | S. cerevisiae deletion strains, locus YNL183C, strain NPR1, active compounds read low 0.939 | S. cerevisiae deletion strains, locus YNL209W, strain ssb2, active compounds read low 0.972 | S. cerevisiae deletion strains, locus YNL233W, strain BNI4, active compounds read low 0.97 | S. cerevisiae deletion strains, locus YNL248C, strain rpa49, active compounds read low 1.02 | S. cerevisiae deletion strains, locus YNL250W, strain rad50, active compounds read low 1.01 | S. cerevisiae deletion strains, locus YNL271C, strain bni1, active compounds read low 1 | S. cerevisiae deletion strains, locus YNL298W, strain CLA4, active compounds read low 0.998 | S. cerevisiae deletion strains, locus YNL307C, strain MCK1, active compounds read low 0.935 | S. cerevisiae deletion strains, locus YNL322C, strain KRE1 (second series), active compounds read low 0.969 | S. cerevisiae deletion strains, locus YNL322C, strain KRE1, active compounds read low 1 | S. cerevisiae deletion strains, locus YNR049C, strain mso1, active compounds read low 0.987 | S. cerevisiae deletion strains, locus YNR052C, strain pop2, active compounds read low 1.03 | S. cerevisiae deletion strains, locus YOL006C, strain TOP1, active compounds read low 0.862 | S. cerevisiae deletion strains, locus YOL012C, strain htz1 1.04 | S. cerevisiae deletion strains, locus YOL147C, strain pex11, active compounds read low 1 | S. cerevisiae deletion strains, locus YOR001W, strain rrp6, active compounds read low 1 | S. cerevisiae deletion strains, locus YOR061W, strain CKA2, active compounds read low 1 | S. cerevisiae deletion strains, locus YOR069W, strain VPS5, active compounds read low 1 | S. cerevisiae deletion strains, locus YOR070C, strain gyp1, active compounds read low 0.997 | S. cerevisiae deletion strains, locus YOR080W, strain dia2, active compounds read low 1.01 | S. cerevisiae deletion strains, locus YOR083W, strain WHI5, active compounds read low 0.927 | S. cerevisiae deletion strains, locus YOR106W, strain vam3, active compounds read low 0.919 | S. cerevisiae deletion strains, locus YOR136W, strain idh2, active compounds read low 0.997 | S. cerevisiae deletion strains, locus YOR144C, strain elg1, active compounds read low 1.01 | S. cerevisiae deletion strains, locus YOR184W, strain ser1, active compounds read low 0.929 | S. cerevisiae deletion strains, locus YOR231W, strain MKK1, active compounds read low 0.991 | S. cerevisiae deletion strains, locus YOR265W, strain rbl2, active compounds read low 0.992 | S. cerevisiae deletion strains, locus YOR270C, strain vph1, active compounds read low 0.925 | S. cerevisiae deletion strains, locus YOR290C, strain snf2, active compounds read low 0.926 | S. cerevisiae deletion strains, locus YOR316C, strain cot1, active compounds read low 1 | S. cerevisiae deletion strains, locus YPL051W, strain arl3, active compounds read low 0.956 | S. cerevisiae deletion strains, locus YPL055C, strain LGE1, active compounds read low 0.95 | S. cerevisiae deletion strains, locus YPL078C, strain atp4, active compounds read low 0.988 | S. cerevisiae deletion strains, locus YPL106C, strain sse1, active compounds read low 0.981 | S. cerevisiae deletion strains, locus YPL240C, strain hsp82, active compounds read low 0.982 | S. cerevisiae deletion strains, locus YPL241C, strain CIN2, active compounds read low 1 | S. cerevisiae deletion strains, locus YPL256C, strain CLN2, active compounds read low 0.975 | S. cerevisiae deletion strains, locus YPR119W, strain clb2, active compounds read low 0.996 | S. cerevisiae deletion strains, locus YPR141C, strain kar3, active compounds read low 1 | S. cerevisiae deletion strains, locus YPR163C, strain tif3, active compounds read low 1 | S. cerevisiae deletion strains, locus YPR167C, strain met16, active compounds read low 0.999 | S. cerevisiae deletion strains, strain wtn01, active compounds read low 0.994 | S. cerevisiae strains, strain wild type, active compounds read low 0.995

— PubChem BioAssay AID1159580 (chemical genetic matrix, 2015)
